In PubChem BioAssay (EPA / NIEHS) one finds AC50 and outcome data, which are given here for eleven compounds.

Results filed as inconclusive are left out. Calls of active or inactive are those of the source. How the source made its calls: active means hit-call score of the fitted dose curve at least 0.9, where 1 is the maximum; inconclusive means response in the unintended direction; inactive means score below 0.9.

Luciferin 4-monooxygenase (Photinus pyralis), sequence (P08659 whole entry, looked up): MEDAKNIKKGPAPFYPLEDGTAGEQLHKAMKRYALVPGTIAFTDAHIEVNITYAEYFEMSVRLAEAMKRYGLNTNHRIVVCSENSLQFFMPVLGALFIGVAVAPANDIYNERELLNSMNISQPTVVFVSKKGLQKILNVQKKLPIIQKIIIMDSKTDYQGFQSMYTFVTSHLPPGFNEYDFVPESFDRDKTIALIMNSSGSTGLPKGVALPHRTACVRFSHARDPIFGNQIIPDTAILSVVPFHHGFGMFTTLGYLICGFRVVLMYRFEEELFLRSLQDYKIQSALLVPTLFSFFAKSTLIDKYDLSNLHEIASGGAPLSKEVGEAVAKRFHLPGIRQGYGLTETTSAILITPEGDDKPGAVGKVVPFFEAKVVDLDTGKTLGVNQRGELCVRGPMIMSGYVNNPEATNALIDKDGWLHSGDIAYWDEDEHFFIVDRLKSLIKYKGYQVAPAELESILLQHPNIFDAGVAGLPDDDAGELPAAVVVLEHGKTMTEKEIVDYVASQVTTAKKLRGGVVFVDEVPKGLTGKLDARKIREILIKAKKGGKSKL

The test system of one experiment is Thyroperoxidase (TPO), gene 445522. The experiment is described as follows: CCTE_Simmons_GUA_TPO: CCTE's Guaiacol Assay for Thyroperoxidase (TPO) Inhibition, Simmons Lab (AID 2283750). In a few lines:
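Porcine thyroid microsomes (25 ug) in 200mM potassium phosphate, preincubated 30 s at 37C with compound (8 concentrations, 5 nM–87.5 uM) and 35mM guaiacol; 1mM H2O2 starts reaction. Absorbance change at 450nm over first 80 s; loss of signal versus DMSO, three replicates.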
With `COC(=O)NS(=O)(=O)c1ccc(N)cc1`, the half-maximal activity concentration (AC50) (in general, the midpoint of the concentration-response curve, whichever way the signal moves) is 136 µM (active). With `COC(=O)NC(=S)Nc1ccccc1NC(=S)NC(=O)OC`, the AC50 is 49.6 µM (active). In the case of `COP(=S)(OC)SCn1nnc2ccccc2c1=O`, the AC50 was 49.6 µM (active).

A further experiment addresses Luciferin 4-monooxygenase (Photinus pyralis) (UniProt P08659). The experiment is described as follows: CCTE_Simmons_QuantiLum_inhib_2: CCTE's Firefly Luciferase Inhibition Assay, Simmons Lab (AID 2283767).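 On AC50: potency for inhibitors that lower luciferase luminescence relative to DMSO.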 In outline: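 Cell-free recombinant firefly luciferase (5 ng/well) in 200mM potassium phosphate with 1 mg/ml BSA, 30 min at 37C with 8 concentrations from 5 nM to 87.5 uM [final], 0.5% DMSO. Luminescence read after D-luciferin (150uM)/dATP (147uM) reagent injection, pH 7.8; triplicates.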
As to `CCOP(=O)(OCC)Oc1nc(Cl)c(Cl)cc1Cl`, the result was inactive. As to `COC(=O)NS(=O)(=O)c1ccc(N)cc1`, the AC50 is 0.149 µM (active). As to `O=P(O)(O)CCCl`, the outcome was inactive. Regarding `CC(C)=CC1C(C(=O)OCc2coc(Cc3ccccc3)c2)C1(C)C` (centres undefined), the outcome was inactive.

Turning to `O=c1n(Cl)c(=O)n(Cl)c(=O)n1Cl`, the outcome was inactive. On to `COC(=O)NC(=S)Nc1ccccc1NC(=S)NC(=O)OC`, for which the call was inactive. With `CCN(CC)C(=O)C(C)Oc1cccc2ccccc12` (centres undefined), the half-maximal activity concentration (AC50) was 0.000739 µM (active). Regarding `COP(=S)(OC)SCn1nnc2ccccc2c1=O`, the call was inactive.

With `COc1ccc(-c2ccccc2)cc1NNC(=O)OC(C)C`, the AC50 was 0.556 µM (active). For the compound `CS(=O)(=O)c1ccc(C(=O)C2C(=O)CCCC2=O)c([N+](=O)[O-])c1`, the result was inactive. Regarding `Clc1nc(Cl)nc(Nc2ccccc2Cl)n1`, the AC50 is 8.85 µM (active).
